Test results as given in PubChem BioAssay (NCATS).
Records with an inconclusive call do not appear. The source made the active and inactive calls. The call rests on the fitted dose curve; in most records, active means well fitted curve in the direction sought with a large enough effect; inconclusive means small, poorly fitted or top-dose-only effect, or another doubt; inactive means no such curve, though single readings can be large; an effect the other way counts as inactive or inconclusive.

Columns and labels:
[1] = Quantitative High-Throughput drug screen in 47 multiple myeloma cell lines against the NCATS MIPE library collection: EJM_DSMZ cell viability assay (AID 1918926; further: nearly all actives have a fitted effect of over 30% in size)
Summary of the method: (§1)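 CellTiter-Glo luminescence (ATP) after 48 h compound exposure, 37C/5% CO2; 500 cells/well; MIPE 4.0 approved/investigational drugs pinned in; DMSO = 100%, media only = 0% viability.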

[2] = Quantitative High-Throughput drug screen in 47 multiple myeloma cell lines against the NCATS MIPE library collection: ARP1_JJKsccF8 cell viability assay (AID 1918928; further: nearly all actives have a fitted effect of over 40% in size)
Summary of the method: (§2)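 Luminescence from CellTiter-Glo, taken after 5 min at room temperature, reports cellular ATP as viability. Cells (500 per well) had been treated 48 h at 37 °C with MIPE 4.0 compounds, scaled between DMSO and medium-only controls.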

[3] = Quantitative High-Throughput drug screen in 47 multiple myeloma cell lines against the NCATS MIPE library collection: JIM3_ECACC cell viability assay (AID 1918963; further: nearly all actives have a fitted effect of over 35% in size)
Summary of the method: as §1

[4] = Quantitative High-Throughput drug screen in 47 multiple myeloma cell lines against the NCATS MIPE library collection: JIM1_ECACC cell viability assay (AID 1918964)
Summary of the method: as §1

[5] = Quantitative High-Throughput drug screen in 47 multiple myeloma cell lines against the NCATS MIPE library collection: Karpas620_DSMZ cell viability assay (AID 1918959); further: nearly all actives have a fitted effect of over 30% in size
Summary of the method: as §1

[6] = Quantitative High-Throughput drug screen in 47 multiple myeloma cell lines against the NCATS MIPE library collection: KHM11_PLB cell viability assay (AID 1918962); further: nearly all actives have a fitted effect of over 35% in size
Summary of the method: as §1

[7] = Quantitative High-Throughput drug screen in 47 multiple myeloma cell lines against the NCATS MIPE library collection: KMM1_JCRB cell viability assay (AID 1918960); further: nearly all actives have a fitted effect of over 30% in size;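 on viability (% of DMSO): 100% = DMSO-treated cells and 0% = medium-only wells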
Summary of the method: as §2

[8] = Quantitative High-Throughput drug screen in 47 multiple myeloma cell lines against the NCATS MIPE library collection: Karpas417_ECACC cell viability assay (AID 1918961); conditions: Karpas417 myeloma viability, CellTiter-Glo ATP luminescence, 48 h; viability (% of DMSO): at 45.8 µM (top of the series)
Summary of the method: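 Myeloma cells (500 per well) were exposed to MIPE 4.0 compounds by pin transfer and incubated 48 hours at 37C, 5% CO2. Viability was read as ATP by CellTiter-Glo luminescence, normalised to DMSO (100%) and media-only (0%) wells.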

[9] = Quantitative High-Throughput drug screen in 47 multiple myeloma cell lines against the NCATS MIPE library collection: ARD_JJKsccE7 cell viability assay (AID 1918929)
Summary of the method: as §1

[10] = Quantitative High-Throughput drug screen in 47 multiple myeloma cell lines against the NCATS MIPE library collection: AMO1_DSMZ cell viability assay (AID 1918927; further: nearly all actives have a fitted effect of over 30% in size)
Summary of the method: as §1
Potency means the concentration at half of the fitted maximal effect.

CCCCCCCCCCCCCCCC(=O)O[C@H]1[C@@H](O)[C@@H](O)[C@@H]([C@H](NC(=O)[C@@H]2C[C@@H](CCC)CN2C)[C@H](C)Cl)O[C@@H]1SC
inactive: Potency [1] | Potency [2] | Potency [3] | Potency [4]

O=C(O)CCC=CCC[C@@H]1[C@H](N2CCCCC2)[C@@H](O)C[C@@H]1OCc1ccc(-c2ccccc2)cc1
inactive: Potency [1] | Potency [2] | Potency [5] | Potency [6] | Potency [3]

CSc1cccc(Nc2ncc3cc(-c4c(Cl)cccc4Cl)c(=O)n(C)c3n2)c1
active: Potency [1] 6.62 µM | Potency [2] 1.87 µM | Potency [7] 0.059 µM | Potency [8] 0.0264 µM | Potency [6] 0.0332 µM

CC[C@H]1OC(=O)[C@H](C)[C@@H](O[C@H]2C[C@@](C)(OC)[C@@H](O)[C@H](C)O2)[C@H](C)[C@@H](O[C@@H]2O[C@H](C)C[C@H](N(C)C)[C@H]2O)[C@](C)(O)C[C@H](C)C(=NOCOCCOC)[C@H](C)[C@@H](O)[C@]1(C)O
inactive: Potency [1] | Potency [2] | Potency [5] | Potency [7] | Potency [6] | Potency [3] | Potency [4]

C[C@H](CCC(=O)O)[C@H]1CC[C@H]2[C@H]3[C@@H](CC[C@]12C)[C@@]1(C)CC[C@@H](O)C[C@H]1C[C@@H]3O
inactive: Potency [1] | Potency [3]
active: Potency [2] 1.48 µM

CC(C)(OCc1nn(Cc2ccccc2)c2ccccc12)C(=O)O
inactive: Potency [2] | Potency [5] | Potency [7]
active: Potency [1] 9.35 µM

CC(=O)OCC(=O)[C@@]12OC(C)(C)O[C@H]1C[C@H]1[C@@H]3C[C@H](F)C4=CC(=O)C=C[C@]4(C)[C@@]3(F)[C@@H](O)C[C@@]12C
active: Potency [9] 0.0148 µM
inactive: Potency [1] | Potency [5] | Potency [6] | Potency [3] | Potency [4]

Cc1cc2c(cc1C1(c3ccc(C(=O)O)cn3)CC1)C(C)(C)CCC2(C)C
active: Potency [2] 26.4 µM | Potency [3] 0.332 µM
inactive: Potency [1] | Potency [5] | Potency [7]

CC1CNc2c(cccc2S(=O)(=O)N[C@@H](CCCN=C(N)N)C(=O)N2CC[C@@H](C)C[C@@H]2C(=O)O)C1 (stereo not given in full)
inactive: Potency [1] | Potency [9] | Potency [6] | Potency [3]
active: Potency [5] 23.5 µM

COC(=O)N1CCN(Cc2cccc(NC(=O)Nc3ccc(C)nc3)c2F)CC1
inactive: Potency [1] | Potency [9] | Potency [5] | Potency [7] | Potency [6] | Potency [4]

C[C@H]1O[C@@H](n2cc(F)c(=O)[nH]c2=O)[C@H](O)[C@H]1O
inactive: Potency [1] | Potency [2] | Potency [8]
active: Potency [7] 5.26 µM | Potency [3] 11.8 µM

O=c1cc(-c2ccc(O)c(O)c2)oc2cc(O)cc(O)c12
inactive: Potency [1] | Potency [2] | Potency [5] | Potency [7] | Potency [3]

COc1cc([C@H]2Oc3cc([C@H]4Oc5cc(O)cc(O)c5C(=O)[C@H]4O)ccc3O[C@H]2CO)ccc1O
inactive: Potency [5] | Potency [4]
active: Potency [1] 14.8 µM | Potency [2] 16.6 µM | Potency [3] 16.6 µM

C#CCN(C)CC1=Cc2ccccc2Oc2ccccc21
inactive: Potency [1] | Potency [2] | Potency [5] | Potency [3] | Potency [4]

Clc1ccc(C2(c3ccc(-c4cn[nH]c4)cc3)CCNCC2)cc1
active: Potency [1] 20.9 µM | Potency [2] 23.5 µM | Potency [8] 6.62 µM | Potency [6] 11.8 µM | Potency [3] 26.4 µM

CC[C@H](C=C[C@@H](C)[C@H]1CC[C@H]2[C@@H]3CC=C4C[C@@H](O)CC[C@]4(C)[C@@H]3CC[C@]12C)C(C)C
active: Potency [1] 7.24 µM
inactive: Potency [2] | Potency [5] | Potency [7] | Potency [6]

CCn1c(-c2nonc2N)nc2cncc(CNC3CCNCC3)c21
inactive: Potency [1]
active: Potency [2] 10.5 µM | Potency [6] 2.64 µM | Potency [3] 2.96 µM

CCC[C@H](N[C@@H](C)C(=O)N1[C@@H]2CCCC[C@H]2C[C@H]1C(=O)O)C(=O)OCC
inactive: Potency [1] | Potency [2] | Potency [5]
active: Potency [3] 14.8 µM

NC(N)=Nc1nc(CSCCC(N)=NS(N)(=O)=O)cs1
active: Potency [1] 23.5 µM
inactive: Potency [9] | Potency [5] | Potency [7]

CC(=O)N1CCN(c2ccc(OCc3nn(C)c(C)c3-c3cccc4c(CCCOc5cc(C)c(Cl)c(C)c5)c(C(=O)O)n(Cc5cccnc5)c34)cc2)CC1
active: Potency [1] 20.9 µM | Potency [9] 20.9 µM | Potency [5] 26.4 µM

N#CC(c1ccc(Cl)cc1)c1c(Cl)cc(-n2ncc(=O)[nH]c2=O)cc1Cl (stereo not given)
active: Potency [1] 16.6 µM | Potency [9] 18.7 µM | Potency [5] 10.5 µM | Potency [6] 0.372 µM | Potency [4] 20.9 µM

O=C(NCCCCN1CCOCC1)c1cc2ccccc2o1
active: viability (% of DMSO) [8] 159%
inactive: Potency [1] | Potency [9] | Potency [5] | Potency [7] | Potency [6] | Potency [3]

Cc1nc(C(=O)NCC(=O)O)c(O)c2ccc(Oc3ccccc3)cc12
inactive: Potency [1] | Potency [2] | Potency [5] | Potency [3]

C[C@@H]1CC=CC=CC=CC=C[C@@H](O[C@@H]2O[C@H](C)[C@@H](O)[C@H](N)[C@H]2O)C[C@@H]2O[C@](O)(C[C@@H](O)C[C@@H]3O[C@@H]3C=CC(=O)O1)C[C@H](O)[C@@H]2C(=O)O
inactive: Potency [10] | Potency [5] | Potency [7] | Potency [4]
active: Potency [2] 4.18 µM | Potency [6] 13.2 µM | Potency [3] 5.9 µM

COc1c(C)c2c(c(O)c1CC=C(C)CCC(=O)OCCN1CCOCC1)C(=O)OC2
inactive: Potency [5]
active: Potency [10] 0.372 µM | Potency [9] 1.18 µM

CCCCC(C=O)NC(=O)C(CC(C)C)NC(=O)OCc1ccccc1 (stereo not given)
inactive: Potency [10] | Potency [9] | Potency [5] | Potency [7] | Potency [6]

Cc1cccc(-c2[nH]c(C(C)(C)C)nc2-c2ccc3c(c2)OCO3)n1
active: Potency [2] 16.6 µM | Potency [9] 5.26 µM | Potency [6] 1.18 µM | Potency [3] 0.833 µM | Potency [4] 6.62 µM
inactive: Potency [10]

CO[C@H]1C=CO[C@@]2(C)Oc3c(C)c(O)c4c(O)c(c(C=NN5CCN(C)CC5)c(O)c4c3C2=O)NC(=O)C(C)=CC=C[C@H](C)[C@H](O)[C@@H](C)[C@@H](O)[C@@H](C)[C@H](OC(C)=O)[C@H]1C
inactive: Potency [9] | Potency [5] | Potency [7]
active: Potency [10] 5.98 µM

CCCCCCCCCCCCCC(=O)N[C@H](CO)[C@H](O)c1ccc([N+](=O)[O-])cc1
active: Potency [10] 10.5 µM | Potency [9] 20.9 µM | Potency [5] 16.6 µM | Potency [7] 20.9 µM | Potency [3] 26.4 µM | Potency [4] 14.8 µM

COc1c(C)c2c(c(O)c1CC=C(C)CCC(=O)O)C(=O)OC2
active: Potency [10] 0.935 µM | Potency [2] 6.62 µM | Potency [3] 4.69 µM | Potency [4] 9.35 µM
inactive: Potency [5] | Potency [7]

CCN(CCO)CCCOc1ccc2c(Nc3cc(CC(=O)Nc4cccc(F)c4)[nH]n3)ncnc2c1
active: Potency [10] 0.187 µM | Potency [8] 0.469 µM
inactive: Potency [9] | Potency [5] | Potency [7] | Potency [6] | Potency [3]

Cc1ccc(NC(=O)Nc2cc(C(F)(F)F)ccc2F)cc1Nc1ccc2c(c1)NC(=O)C2=Cc1ccc[nH]1
active: Potency [10] 4.18 µM | Potency [9] 3.32 µM | Potency [5] 5.26 µM | Potency [7] 5.9 µM | Potency [8] 2.09 µM | Potency [6] 7.43 µM | Potency [3] 4.18 µM | Potency [4] 4.18 µM

CNc1nc(-c2ccc3c(N)n[nH]c3c2)cc(N2C[C@@H](C(=O)NC3CCCCC3)CC[C@@H]2C)n1
active: Potency [10] 20.9 µM | Potency [2] 11.8 µM | Potency [9] 8.33 µM | Potency [5] 20.9 µM | Potency [3] 6.62 µM

COC1CCC(C(=O)c2ccc3nc4c(cc3c2)CCCO4)CC1 (stereo not given)
active: Potency [10] 18.7 µM | Potency [2] 23.5 µM | Potency [5] 16.6 µM | Potency [6] 9.35 µM | Potency [3] 14.8 µM

CO[C@H]1/C=C\O[C@@]2(C)Oc3c(C)c(O)c4c(O)c(c5c(nc6cc(C)ccn65)c4c3C2=O)NC(=O)C(C)=CC=C[C@H](C)[C@H](O)[C@@H](C)[C@@H](O)[C@@H](C)[C@H](OC(C)=O)[C@H]1C
inactive: Potency [3]
active: Potency [10] 16.6 µM | Potency [9] 18.7 µM | Potency [5] 18.7 µM | Potency [7] 18.7 µM | Potency [8] 0.833 µM | Potency [4] 18.7 µM
